Compounds without any hit were thinned out: in the full panel of roughly 83,000, 20% have a hit.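 Activity criterion: percent growth below 10, measured after cells in 96-well plates were exposed to a single compound concentration for 48 hours.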 A number with no mark means an inactive call. The source made the active and inactive calls.

Results on six compounds are retold here after PubChem BioAssay (NCI).

Assay in all cases: NCI-60 one-dose screen, 48 h (100 = growth as untreated, 0 = no growth, -100 = all killed)
One assay has as its system NCI-H23 lung. The conditions noted are these: 10 µM unless noted.
In another assay the test system is NCI-H226 lung. Particulars: 10 µM unless noted.
The next assay has as its system NCI-H322M lung. The conditions noted are these: 10 µM unless noted.
The subject of another assay is HOP-62 NSCLC. The conditions noted are these: 10 µM unless noted.
The subject of another assay is NCI-H460 lung. The conditions noted are these: 10 µM unless noted.
The next assay has as its system HOP-92 NSCLC. The conditions noted are these: 10 µM unless noted.
The next assay has as its system NCI-H522 lung. The conditions noted are these: 10 µM unless noted.
For a further assay, the system named is A549/ATCC NSCLC. Particulars: 10 µM unless noted.
In another assay the test system is 786-0 renal. The conditions noted are these: 10 µM unless noted.
A further assay relates to COLO 205 colon. Particulars: 10 µM unless noted.
Another assay relates to DU-145 prostate. Particulars: 10 µM unless noted.
A further assay has as its system K-562 leukemia. Particulars: 10 µM unless noted.
In another assay the test system is MALME-3M melanoma. Particulars: 10 µM unless noted.
For a further assay, the system named is MDA-MB-231 breast. The conditions noted are these: 10 µM unless noted.
For the next assay, the system named is SF-268 CNS. Particulars: 10 µM unless noted.
The subject of a further assay is SF-295 CNS. The conditions noted are these: 10 µM unless noted.
Another assay concerns SF-539 CNS. The conditions noted are these: 10 µM unless noted.
For the next assay, the system named is M14 melanoma. Particulars: 10 µM unless noted.
The test system of a further assay is UACC-257 melanoma. Particulars: 10 µM.

Consider `COc1ccc(OC)c(/C=C2\Oc3cc(OCCN4CCCC4)ccc3C2=O)c1`, for which the growth was 87.7% in the assay with NCI-H23 lung; 104% in the assay on NCI-H226 lung; 97.4% in the assay on NCI-H322M lung; 87.2% with HOP-62 NSCLC; 99.1% in the assay on NCI-H460 lung; 92.3% in the assay with HOP-92 NSCLC. The growth is 103% with NCI-H522 lung; 103% with A549/ATCC NSCLC; 93.9% with 786-0 renal; 97.9% in the assay with COLO 205 colon; 96.5% with DU-145 prostate; 3.51% (active) in the assay with K-562 leukemia. The growth in the assay with MALME-3M melanoma is 104%; in the assay on MDA-MB-231 breast it was 84.6%; in the assay on SF-268 CNS, 93.7%; with SF-295 CNS it was 101%; with SF-539 CNS, 84.7%; in the assay on M14 melanoma, 98.4%.

For `Nc1nc(Cl)c2c(ncn2Cc2ccc(CCl)cc2)n1`, the growth is 94% in the assay with NCI-H23 lung; 94.5% in the assay on NCI-H226 lung; 94.9% in the assay with NCI-H322M lung; 120% in the assay with HOP-62 NSCLC; 93.8% in the assay with NCI-H460 lung; 54.9% in the assay with HOP-92 NSCLC. In addition, the growth is 76.1% in the assay with NCI-H522 lung; 83.4% with A549/ATCC NSCLC; 103% in the assay with 786-0 renal; 106% in the assay on COLO 205 colon; 86.5% in the assay with DU-145 prostate; 117% in the assay on K-562 leukemia. Further, the growth is 94.6% in the assay on MALME-3M melanoma; 88.2% with MDA-MB-231 breast; 91.1% in the assay on SF-268 CNS; 52.8% in the assay with SF-295 CNS; 82.5% in the assay with SF-539 CNS; 97.2% with M14 melanoma.

For the compound `CC(=O)Nc1nc(C(=O)N2N=C(C)/C(=C/c3ccccc3)C2=O)cs1`, the growth in the assay with NCI-H23 lung is 108%; with NCI-H226 lung, 107%; with NCI-H322M lung, 102%; in the assay on HOP-62 NSCLC it was 99.8%; in the assay with NCI-H460 lung, 106%; in the assay on HOP-92 NSCLC it was 108%. The growth in the assay with NCI-H522 lung is 85.4%; in the assay with A549/ATCC NSCLC, 101%; with 786-0 renal, 105%; in the assay with COLO 205 colon, 103%; with DU-145 prostate, 111%; with K-562 leukemia, 98.4%. The growth was 96.8% in the assay on MALME-3M melanoma; 113% in the assay with MDA-MB-231 breast; 105% in the assay with SF-268 CNS; 108% with SF-295 CNS; 97.2% in the assay with SF-539 CNS; 104% in the assay on UACC-257 melanoma. In the assay on M14 melanoma, the growth is 95.2%.

In the case of `CCCCCC/C=C\CCCCCCCCOc1ccc(CCOP(=O)(O)OCC[N+](C)(C)C)cc1`, the growth with NCI-H23 lung is 98.8%; in the assay with NCI-H226 lung, 102%; in the assay on NCI-H322M lung, 105%; in the assay on HOP-62 NSCLC, 72.8%; in the assay on NCI-H460 lung, 26.9%; in the assay with HOP-92 NSCLC, 60.7%. The growth is 59% in the assay on NCI-H522 lung; 79% with A549/ATCC NSCLC; 89.6% in the assay with 786-0 renal; 86.4% in the assay on COLO 205 colon; 98% with DU-145 prostate; 74.8% in the assay with K-562 leukemia. The growth in the assay with MALME-3M melanoma is 103%; in the assay on MDA-MB-231 breast, 88.3%; with SF-268 CNS, 66.7%; in the assay on SF-295 CNS it was 89.9%; in the assay on SF-539 CNS, 94.7%; with M14 melanoma, 88.1%.

For `CCCCCCCCCN1C(=O)/C(=c2\sc3n(c2=O)C2C(NN=3)N(CC)C(=O)N2CC)c2ccccc21` (centres undefined), the growth with NCI-H23 lung was 10.1%; in the assay on NCI-H226 lung, 89.6%; in the assay on NCI-H322M lung, 77%; with HOP-62 NSCLC it was 45.1%; in the assay on NCI-H460 lung, 46.1%; with HOP-92 NSCLC it was 44.5%. Further, the growth with NCI-H522 lung is 26.8%; with A549/ATCC NSCLC, 56%; with 786-0 renal, 78.4%; with COLO 205 colon it was 93.3%; in the assay with DU-145 prostate, 69.8%; in the assay on K-562 leukemia, 21.3%. Moreover, the growth in the assay with MALME-3M melanoma was 50.7%; with MDA-MB-231 breast, 63.9%; with SF-268 CNS it was 50.9%; in the assay on SF-295 CNS, 61%; with SF-539 CNS, 8.03% (active); in the assay on M14 melanoma it was 90.8%.

`COc1ccc(NC(=O)/N=c2\oc3c(OC)cccc3cc2-c2cc3ccccc3[nH]2)cc1`: the growth in the assay with NCI-H23 lung was 53.2%; with NCI-H226 lung, 67.7%; in the assay on NCI-H322M lung, 74%; with HOP-62 NSCLC it was 22.6%; with NCI-H460 lung, 49.4%; in the assay with HOP-92 NSCLC, -9.99% (active). Further, the growth is 76.3% with NCI-H522 lung; 55.7% in the assay on A549/ATCC NSCLC; 10.7% with 786-0 renal; 97.8% in the assay on COLO 205 colon; 69.3% in the assay on DU-145 prostate; 86.3% in the assay on K-562 leukemia. Further, the growth was 57.3% in the assay on MALME-3M melanoma; 36.3% with MDA-MB-231 breast; 70% in the assay with SF-268 CNS; 52.1% in the assay with SF-295 CNS; 35.3% with SF-539 CNS; 93.5% with M14 melanoma.
